Assay results: PubChem BioAssay (EPA / NIEHS)
Values joined by “and” are separate entries in the source; they are usually repeats but may differ in a detail not shown here. Equal entries are not always repeated. Inconclusive results are not listed. The source holds several records for some structures; these can differ, active in one and inactive in another. Active and inactive are the calls of the source. The calls were made as follows: active = hit-call score of the fitted dose curve at least 0.9, where 1 is the maximum; inconclusive = response in the unintended direction; inactive = score below 0.9.

Experiments:
[1] = TOX21_p53_BLA_p2_viability: Viability Assessment in the Tox21 HCT-116 p53 Agonism Beta-lactamase Assay, Phase 2 (AID 2283591);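 also: compound exposure lasted 16 h at 37 °C; actives lower the ATP signal meaning cytotoxicity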
In short: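 Cytotoxicity readout: CellTiter-Glo ATP luminescence, 30 min at room temperature, after the beta-lactamase read. Cells were HCT116 exposed 16 h at 37C to compounds pin-transferred at 217-fold dilution from DMSO stocks.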

[2] = target: Cellular tumor antigen p53 (Homo sapiens) (UniProt P04637); assay: TOX21_p53_BLA_p2_ratio: Tox21 HCT-116 p53 Agonism Beta-lactamase Assay, Ratio, Phase 2 (AID 2283592)
In short: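 Plated HCT116 p53-bla cells (4000/well) received compound after 5 h, then 16 h at 37C/5% CO2. CCF4-AM added, 2 h RT. Ratio of 460 to 530 nm emission taken as the p53 reporter signal.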

[3] = TOX21_p53_BLA_p3_viability: Viability Assessment in the Tox21 HCT-116 p53 Agonism Beta-lactamase Assay, Phase 3 (AID 2283593);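 also: cells exposed to compound for 16 h before reading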
In short: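 Cellular ATP was quantified by CellTiter-Glo luminescence, read after 30 min at room temperature. Beforehand, HCT116 cells (4000/well) received compound 5 h post-seeding, 217-fold diluted from DMSO, then incubated 16 h at 37C.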

[4] = target: Cellular tumor antigen p53 (Homo sapiens) (UniProt P04637); assay: TOX21_p53_BLA_p3_ratio: Tox21 HCT-116 p53 Agonism Beta-lactamase Assay, Ratio, Phase 3 (AID 2283596)
In short: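 Cells were seeded at 4000/well, rested 5 h at 37C, then dosed with DMSO compound solutions (217-fold dilution) for 16 h. CCF4-AM substrate was loaded for 2 h at room temperature, and the 460/530 nm emission ratio was fitted for gain of signal versus DMSO.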

[5] = TOX21_p53_BLA_p4_viability: Viability Assessment in the Tox21 HCT-116 p53 Agonism Beta-lactamase Assay, Phase 4 (AID 2283597);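 also: hits lower the luminescence signal meaning cytotoxicity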
In short: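 Readout: ATP luminescence (CellTiter-Glo), measured 30 min after reagent addition at RT. The reagent followed a 2 h CCF4-AM incubation, and the cells had been exposed to compound for 16 h at 37C.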

[6] = target: Cellular tumor antigen p53 (Homo sapiens) (UniProt P04637); assay: TOX21_p53_BLA_p5_ratio: Tox21 HCT-116 p53 Agonism Beta-lactamase Assay, Ratio, Phase 5 (AID 2283599)
In short: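 Beta-lactamase reporter ratio (blue 460 nm over green 530 nm, 405 nm excitation) after 2 h CCF4-AM loading, in HCT-116 cells exposed 16 h at 37 C to compounds pinned at 217-fold dilution. Increases relative to DMSO baseline scored.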

[7] = TOX21_p53_BLA_p5_viability: Viability Assessment in the Tox21 HCT-116 p53 Agonism Beta-lactamase Assay, Phase 5 (AID 2283600)
In short: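 Workflow: seed 4000 cells per well, wait 5 h, add compounds (DMSO, 217-fold dilution), incubate 16 h, load CCF4-AM 2 h, add CellTiter-Glo, read luminescence after 30 min.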

[8] = target: Cellular tumor antigen p53 (Homo sapiens) (UniProt P04637); assay: TOX21_p53_BLA_p4_ratio: Tox21 HCT-116 p53 Agonism Beta-lactamase Assay, Ratio, Phase 4 (AID 2283601)
In short: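 Signal is the blue/green (460nm/530nm) ratio of cleaved versus uncleaved CCF4-AM substrate, read after 2 h substrate loading. Cells were HCT116 carrying the p53-responsive beta-lactamase reporter, dosed 16 h at 37C, 5% CO2; CellTiter-Glo measured in parallel.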

[9] = target: Estrogen receptor (Homo sapiens) (UniProt P03372); assay: NVS_NR_hER: NovaScreen (NVS) Nuclear Receptor Binding Assay for human Estrogen Receptor (ER) (AID 2283348)
In short: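 Cell-free MCF7-derived ER preparation, specific radioligand displaced by test compound, read by scintillation counting 18 h post-dosing. Duplicate single-point 25 uM screen, then concentration-response confirmation; DMSO baseline.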

Chain of Cellular tumor antigen p53 (Homo sapiens) (P04637 whole entry, looked up): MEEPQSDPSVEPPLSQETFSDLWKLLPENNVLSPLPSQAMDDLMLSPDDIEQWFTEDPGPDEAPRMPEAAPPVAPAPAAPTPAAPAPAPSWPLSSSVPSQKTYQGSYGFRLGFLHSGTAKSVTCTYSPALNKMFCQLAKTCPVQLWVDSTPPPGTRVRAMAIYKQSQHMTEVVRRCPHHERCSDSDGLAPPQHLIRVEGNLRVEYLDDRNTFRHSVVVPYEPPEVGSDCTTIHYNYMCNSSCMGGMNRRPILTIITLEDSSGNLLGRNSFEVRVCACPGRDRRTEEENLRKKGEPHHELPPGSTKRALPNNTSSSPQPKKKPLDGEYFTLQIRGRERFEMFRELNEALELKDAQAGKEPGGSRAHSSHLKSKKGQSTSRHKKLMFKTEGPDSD
Chain of Estrogen receptor (Homo sapiens) (P03372 whole entry, looked up): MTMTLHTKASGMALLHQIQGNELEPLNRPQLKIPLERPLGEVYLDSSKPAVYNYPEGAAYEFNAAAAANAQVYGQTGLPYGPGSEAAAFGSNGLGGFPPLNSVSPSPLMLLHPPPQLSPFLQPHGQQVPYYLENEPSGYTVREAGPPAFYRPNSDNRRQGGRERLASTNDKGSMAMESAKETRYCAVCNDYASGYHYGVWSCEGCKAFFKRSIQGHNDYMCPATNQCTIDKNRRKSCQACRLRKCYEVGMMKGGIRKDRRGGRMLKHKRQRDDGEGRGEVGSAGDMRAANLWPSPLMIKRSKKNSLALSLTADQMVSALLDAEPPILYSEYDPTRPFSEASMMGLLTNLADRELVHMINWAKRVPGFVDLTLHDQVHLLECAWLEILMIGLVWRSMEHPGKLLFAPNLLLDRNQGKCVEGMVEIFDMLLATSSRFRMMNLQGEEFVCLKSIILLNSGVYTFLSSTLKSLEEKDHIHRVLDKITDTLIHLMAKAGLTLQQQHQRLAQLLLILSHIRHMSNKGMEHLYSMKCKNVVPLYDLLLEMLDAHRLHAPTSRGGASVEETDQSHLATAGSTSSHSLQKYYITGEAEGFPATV

S=c1nc[nH]c2nc[nH]c12
AC50 [1]: 1.56 µM (active)
outcome [1]: inactive
AC50 [2]: 7.89 µM (active) and 10.1 µM (active)
AC50 [3]: 674 nM (active) and 2.62 µM (active)
AC50 [4]: 9.95 µM (active) and 8 µM (active)
AC50 [5]: 1.65 µM (active) and 3 µM (active)
AC50 [6]: 11.1 µM (active) and 8.01 µM (active)
outcome [7]: inactive
AC50 [8]: 6.3 µM (active) and 6.4 µM (active)

COc1ccc2cc3[n+](cc2c1OC)CCc1cc2c(cc1-3)OCO2
AC50 [1]: 20.8 µM (active)
outcome [1]: inactive
AC50 [2]: 4.58 µM (active)
outcome [2]: inactive
AC50 [3]: 41.2 µM (active)
outcome [3]: inactive
outcome [4]: inactive
AC50 [5]: 28.5 µM (active)
outcome [5]: inactive
AC50 [6]: 66.7 µM (active)
outcome [6]: inactive
outcome [7]: inactive
AC50 [8]: 53.1 µM (active)
outcome [8]: inactive

CCCCCCC/C=C/C=O
outcome [1]: inactive
outcome [3]: inactive
outcome [4]: inactive
outcome [6]: inactive
outcome [7]: inactive

CCOc1nc2cccc(C(=O)OC(C)OC(=O)OC3CCCCC3)c2n1Cc1ccc(-c2ccccc2-c2nn[nH]n2)cc1 (stereo not drawn)
outcome [9]: inactive
AC50 [1]: 8.23 µM (active)
AC50 [2]: 14 µM (active)
AC50 [3]: 13 µM (active)
AC50 [4]: 34 µM (active)
AC50 [5]: 13.4 µM (active)
AC50 [6]: 15.7 µM (active)
AC50 [7]: 7.02 µM (active)
AC50 [8]: 24.4 µM (active)

CN1c2cc(O)c(N=NC(N)=O)cc2CC1S(=O)(=O)O (stereo not drawn)
outcome [1]: inactive
outcome [2]: inactive

CC(=O)CCc1ccc(OC(C)=O)cc1
outcome [9]: inactive
outcome [1]: inactive
outcome [2]: inactive
outcome [3]: inactive
outcome [5]: inactive
outcome [6]: inactive
outcome [8]: inactive

CNCCC(Oc1ccc(C(F)(F)F)cc1)c1ccccc1 (stereo not drawn)
AC50 [1]: 68.1 µM (active)
outcome [1]: inactive
outcome [2]: inactive
AC50 [3]: 74 µM (active)
outcome [3]: inactive
outcome [4]: inactive
AC50 [5]: 67.3 µM (active) and 33.8 µM (active)
outcome [6]: inactive
AC50 [7]: 73.2 µM (active)
outcome [7]: inactive
outcome [8]: inactive

CNC(=O)Nc1ccc(Cl)c(Cl)c1
outcome [1]: inactive
outcome [2]: inactive
outcome [3]: inactive
outcome [4]: inactive
outcome [5]: inactive
outcome [6]: inactive
outcome [7]: inactive
outcome [8]: inactive

COc1cc(C(=S)N2CCOCC2)cc(OC)c1OC
outcome [1]: inactive
outcome [2]: inactive

CC(C)CC(=O)C1C(=O)c2ccccc2C1=O
outcome [9]: inactive
outcome [1]: inactive
outcome [6]: inactive
outcome [7]: inactive
outcome [8]: inactive

CC(C)(C)c1ccc(C(O)CCCN2CCC(C(O)(c3ccccc3)c3ccccc3)CC2)cc1 (stereo not drawn)
AC50 [1]: 34.4 µM (active)
outcome [1]: inactive
AC50 [2]: 42.7 µM (active)
AC50 [3]: 37.9 µM (active) and 31.8 µM (active)
AC50 [4]: 43.3 µM (active) and 39.2 µM (active)
AC50 [5]: 32.4 µM (active)
outcome [5]: inactive
outcome [6]: inactive
outcome [7]: inactive
AC50 [8]: 42.2 µM (active)
outcome [8]: inactive

C[C@H](CCC(=O)O)[C@H]1CC[C@H]2[C@@H]3CC[C@@H]4C[C@H](O)CC[C@]4(C)[C@H]3C[C@H](O)[C@]12C
AC50 [1]: 80.9 µM (active)
outcome [1]: inactive
AC50 [2]: 85.4 µM (active)
outcome [2]: inactive
AC50 [3]: 73.6 µM (active)
outcome [3]: inactive
AC50 [6]: 86.7 µM (active)
outcome [6]: inactive
AC50 [8]: 87.2 µM (active)
outcome [8]: inactive
